Measured values taken from PubChem BioAssay (NCI).
The panel holds about 83,000 compounds, 20% with a hit somewhere; the sample as a whole holds those more often.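 Assay: single dose, 48 h. Readout: percent growth (0 = no net growth; negative = cell death). Active: <10.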 Active and inactive are the calls of the source.

Tested on: CCRF-CEM leukemia
Experiment: NCI-60 one-dose screen, 48 h (100 = growth as untreated, 0 = no growth, -100 = all killed)
Details: 10 µM

SMILES	growth
CN1CCN(c2ccc(Nc3nc(NCCCNC(=O)c4ccc(F)cc4)c4sccc4n3)cc2)CC1	18.8% (inactive)
O=C(CS(=O)(=O)c1oc(-c2ccc(Cl)cc2)nc1S(=O)(=O)c1ccc(Cl)cc1)N1CCOCC1	-34.6% (active)
COc1cccc(COc2ccc(/C=C3\Oc4cc(O)ccc4C3=O)cc2)c1	74.9% (inactive)
COc1cccc(C(N)=Nc2ccc(OCCCCCCn3cncn3)cc2)c1	10.4% (inactive)
CN(C)c1cccc2c(S(=O)(=O)Nc3cccc(-c4csc(NC(=O)CCCCCN5CCN(c6cc7c(cc6F)C(=O)N(C6CCC(=O)NC6=O)C7=O)CC5)n4)c3)cccc12 (configuration not stated)	66.3% (inactive)
Cc1ccc(C(C)C)cc1NC(=O)c1ccccc1O	24.5% (inactive)
NC(=Nc1ccc(OCCCCCCCCn2ccnn2)cc1)c1ccccc1	15.6% (inactive)
O=c1[nH][nH]c(Nc2ccccc2)c1N=Nc1ccc(F)cc1	93.9% (inactive)
COc1ccc2[nH]c(O)c(N=NC(=O)c3cc(-c4ccc(C)cc4)nc4ccccc34)c2c1	52.1% (inactive)
CNC(=O)c1cc(-c2ccc(NC(=O)Nc3ccc(C)cc3)cc2)nc2cccnc12	93.5% (inactive)
CC(=O)NNc1ccc2nnc(-c3ccc(Br)cc3)n2n1	40.1% (inactive)
O=c1oc2ccc(-c3ccc(F)cc3F)cc2c(=O)n1-c1ccc(F)c(Cl)c1	-5.97% (active)
CCN1CCN(c2ccc(NC(=O)Nc3ccc(-c4cc(C(=O)NC(C)C)c5ncccc5n4)cc3)cc2C(F)(F)F)CC1	-44.5% (active)
CN1CCN(c2ccc(Nc3nc(NCCCNC(=O)c4ccc(Cl)cc4)c4sccc4n3)cc2)CC1	34.8% (inactive)
CCCCCc1ccc(S(=O)(=O)N(C(C)=O)c2cc(-c3csc(N(C)C(C)=O)n3)ccc2N2CCN(C)CC2)cc1	-7.22% (active)
COc1ccc2[nH]c(O)c(N=NC(=O)COc3ccc(NC(=O)Nc4ccc(Cl)cc4)cc3)c2c1	8.83% (active)
CC1(C)CC[C@]2(C(=O)N3CCOCC3)CC[C@]3(C)C(=CC[C@@H]4[C@@]5(C)CC[C@H](NCO)C(C)(C)[C@@H]5CC[C@]43C)[C@H]2C1	-33.8% (active)
Cc1ccc(-c2cc(C(=O)N=Nc3c(O)[nH]c4ccc(Br)cc34)c3ccccc3n2)cc1	26.8% (inactive)
CCC(C)S(=O)(=O)c1oc(-c2ccc(C)cc2)nc1S(=O)(=O)c1ccccc1 (configuration not stated)	-46% (active)
CCCCCc1ccc(S(=O)(=O)Nc2cc(-c3csc(N(C)C(C)=O)n3)ccc2N2CCN(C)CC2)cc1	-27.5% (active)
CC(C)C(=O)Nc1ccc(C(=O)NC(=S)Nc2ccc(C(=O)O)cc2)cc1	107% (inactive)
CN1CCN(c2ccc(Nc3nc(N4CCN(S(=O)(=O)c5ccc(F)cc5)CC4)c4sccc4n3)cc2)CC1	-1.97% (active)
O=C(Cn1cc(CSc2nnc3oc4ccccc4n23)nn1)Nc1ccc(Br)cc1	97.9% (inactive)
CC1(C)CC[C@]2(C(=O)NCCCNCCCCNCCCN)CC[C@]3(C)C(=CC[C@@H]4[C@@]5(C)Cc6c([nH]c7ccccc67)C(C)(C)[C@@H]5CC[C@]43C)[C@H]2C1	64.4% (inactive)
CC(=O)Nc1nc(-c2ccc(N3CCN(C)CC3)c(NS(=O)(=O)c3ccc(C(F)(F)F)cc3)c2)cs1	-13.4% (active)
O=C(NO)c1ccc(Cn2ccc3c(Nc4ccccc4)ncnc32)cc1	18.2% (inactive)
CC(=O)Nc1nc(-c2ccc(N3CCN(C)CC3)c(NS(=O)(=O)c3cccc4c(N(C)C)cccc34)c2)cs1	8.38% (active)
